Assay results taken from PubChem BioAssay (NCATS).
Records with an inconclusive call do not appear. Calls of active or inactive are those of the source. Calls come from the whole dose curve; as a rule, active = well fitted inhibition curve with a large enough effect; inconclusive = small, poorly fitted or top-dose-only effect; inactive = flat fitted curve, though single readings scatter.

Key:
Assay in all cases: qHTS profiling for inhibitors of Plasmodium falciparum proliferation (AID 504749); note: nearly all actives have a fitted effect of over 60% in size
Details in all cases: P. falciparum in erythrocytes, SYBR Green DNA, 72 h; series mostly up to 28.7 µM
CP191 = test system: CP191
Summary of the method: (§1)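 Infected RBCs, 0.3% parasitemia/2.5% Hct final; cpd 72 h, 37 C, 5% CO2; lysis buffer with saponin/triton/SYBR Green I, o/n RT dark; FI 485/535; norm. to artemisinin (0.29 uM) and DMSO.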

CP201 = test system: CP201
Summary of the method: as §1

CP237 = test system: CP237
Summary of the method: as §1

CP260 = test system: CP260
Summary of the method: as §1

CP262 = test system: CP262
Summary of the method: as §1

CP266 = test system: CP266
Summary of the method: as §1

CP185 = test system: CP185
Summary of the method: as §1

CP194 = test system: CP194
Summary of the method: as §1

CP211 = test system: CP211
Summary of the method: as §1

CP215 = test system: CP215
Summary of the method: as §1

CP217 = test system: CP217
Summary of the method: as §1

CP238 = test system: CP238
Summary of the method: as §1

CP247 = test system: CP247
Summary of the method: as §1

CP250 = test system: CP250
Summary of the method: as §1

CP252 = test system: CP252
Summary of the method: as §1

CP256 = test system: CP256
Summary of the method: as §1

CP265 = test system: CP265
Summary of the method: as §1

CP268 = test system: CP268
Summary of the method: as §1

CP192 = test system: CP192
Summary of the method: as §1

CP203 = test system: CP203
Summary of the method: as §1

Measured: Potency
Potency is the fitted concentration of half-maximal effect.

O=c1[nH]c2ccccc2n1CCCN1CCC(n2c(=O)[nH]c3cc(Cl)ccc32)CC1
active: CP191 3.98 µM | CP237 7.94 µM | CP260 11.2 µM
inactive: CP201 | CP262 | CP266

CC[C@@H](CO)NC(=O)[C@@H]1C=C2c3cccc4[nH]cc(c34)C[C@H]2N(C)C1
not listed: CP192 | CP203
inactive: all other assays above

O=[N+]([O-])c1cc([As](=O)(O)O)ccc1O
active: CP191 3.16 µM | CP217 3.16 µM | CP237 3.16 µM | CP250 3.16 µM | CP252 3.16 µM | CP260 3.16 µM

FC(F)(F)c1cccc(C2=CCN(CCc3ccc4ccccc4c3)CC2)c1
not listed: CP191 | CP256 | CP268 | CP203
inactive: all other assays above

Clc1cccc(N2CCNCC2)c1
not listed: CP237 | CP194 | CP211 | CP203
inactive: all other assays above

CC(=O)Nc1cc([As](=O)(O)O)ccc1O
not listed: CP201
inactive: all other assays above

CCOC(=O)C1(c2ccccc2)CCN(CCC(C#N)(c2ccccc2)c2ccccc2)CC1
active: CP185 3.16 µM | CP191 3.16 µM | CP192 4.78 µM | CP201 4.26 µM | CP215 4.26 µM | CP217 3.16 µM | CP237 3.98 µM | CP238 3.16 µM | CP247 4.47 µM | CP250 3.55 µM | CP252 3.55 µM | CP256 1.58 µM | CP260 3.55 µM | CP262 5.36 µM | CP265 2.51 µM | CP266 6.01 µM | CP268 3.79 µM

CCN(CC)CCN1C(=O)CN=C(c2ccccc2F)c2cc(Cl)ccc21
not listed: CP237 | CP185 | CP194 | CP211 | CP238 | CP265 | CP203
inactive: all other assays above

Oc1ccc(Cl)cc1Cc1ccccc1
active: CP203 16.9 µM
inactive: CP185 | CP201 | CP211 | CP238 | CP250 | CP262 | CP266

c1ccc2c(c1)Nc1ccccc1S2
inactive: CP201 | CP238 | CP265 | CP266
active: CP191 7.94 µM | CP247 10 µM | CP250 4.47 µM | CP260 10 µM

C=C(C)[C@H]1Cc2c(ccc3c2O[C@@H]2COc4cc(OC)c(OC)cc4[C@@H]2C3=O)O1
not listed: CP262 | CP194
inactive: all other assays above

CC(CCc1ccccc1)NC(C)C(O)c1ccc(O)cc1 (stereo not drawn)
active: CP237 5.62 µM
inactive: CP185 | CP191 | CP192 | CP217 | CP250 | CP252 | CP256 | CP262 | CP266

N#CC(C#N)=Cc1ccc(O)c(O)c1
not listed: CP191 | CP215 | CP250 | CP256 | CP203
inactive: all other assays above

C=C1CC[C@@]2(O)[C@H]3Cc4ccc(O)c5c4[C@@]2(CCN3CC2CC2)[C@H]1O5
not listed: CP191 | CP237 | CP260 | CP203
inactive: all other assays above

CCC1(C2=NCCN2)Cc2ccccc2O1 (stereo not drawn)
active: CP185 10 µM | CP237 10 µM
inactive: CP192 | CP262

Cc1cccc(C)c1NC1=NCCCS1
active: CP237 7.08 µM
inactive: CP191 | CP192 | CP247 | CP250 | CP266

CCCN1CCC[C@@H]2Cc3[nH]ncc3C[C@H]21
inactive: CP192 | CP194 | CP201 | CP203 | CP211 | CP215 | CP262 | CP266 | CP268

COc1ccc(C(CN(C)C)C2(O)CCCCC2)cc1 (stereo not drawn)
active: CP237 7.08 µM
not listed: CP266 | CP194 | CP265 | CP203
inactive: all other assays above

Oc1cc(Cl)ccc1Oc1ccc(Cl)cc1Cl
inactive: CP266
active: CP191 11.2 µM | CP192 12 µM | CP194 13.5 µM | CP203 15.1 µM | CP215 13.5 µM | CP217 7.94 µM | CP237 7.08 µM | CP238 10 µM | CP252 7.94 µM | CP260 11.2 µM

N[C@@H](Cc1ccc(N(CCCl)CCCl)cc1)C(=O)O
inactive: CP192 | CP201 | CP203 | CP211 | CP215 | CP256 | CP262 | CP266 | CP268

Cc1ccc(-c2nc3ccc(C)cn3c2CC(=O)N(C)C)cc1
not listed: CP191 | CP256 | CP203
inactive: all other assays above
